Laboratory results taken from PubChem BioAssay (NCATS).
Inconclusive results are not listed. Where a call stands in place of a potency, no number is given. The source made the active and inactive calls. Calls follow the shape of the dose curve; as a rule, active = well fitted curve in the direction sought with a large enough effect; inconclusive = small, poorly fitted or top-dose-only effect, or another doubt; inactive = no such curve, though single readings can be large; an effect the other way counts as inactive or inconclusive.

Key:
[1] = molecular target: Cytochrome P450 3A7 (Homo sapiens) (UniProt P24462); assay: Cytochrome P450 family 3 subfamily A member 7 (CYP3A7) small molecule antagonists: luciferase biochemical qHTS assay (AID 1963596); also: nearly all actives have a fitted effect of over 40% in size
Chain of Cytochrome P450 3A7 (Homo sapiens) (P24462 whole entry, looked up): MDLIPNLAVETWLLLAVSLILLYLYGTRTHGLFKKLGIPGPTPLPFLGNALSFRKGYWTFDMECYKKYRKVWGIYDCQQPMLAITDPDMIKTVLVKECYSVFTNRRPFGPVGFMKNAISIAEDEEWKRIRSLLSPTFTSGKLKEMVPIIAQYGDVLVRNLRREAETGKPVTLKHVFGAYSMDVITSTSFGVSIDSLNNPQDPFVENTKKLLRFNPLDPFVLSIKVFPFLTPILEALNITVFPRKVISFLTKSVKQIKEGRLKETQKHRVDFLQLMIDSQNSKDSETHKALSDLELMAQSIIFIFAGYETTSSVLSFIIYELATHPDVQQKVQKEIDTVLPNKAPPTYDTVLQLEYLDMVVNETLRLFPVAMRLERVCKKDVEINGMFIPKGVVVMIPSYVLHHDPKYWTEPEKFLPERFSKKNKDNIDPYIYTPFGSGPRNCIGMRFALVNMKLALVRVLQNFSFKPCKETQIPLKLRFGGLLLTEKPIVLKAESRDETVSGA
How it was run: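 Biochemical CYP3A7 activity measured with P450-Glo system: luciferin formed from proluciferin substrate in NADPH-driven reaction (1 h, room temperature) after 10 min compound preincubation. Signal in relative luminescence units.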

[2] = Viability qHTS for spleen associated tyrosine kinase inhibitor (SYKi) naive MV4-11 cells (AID 1963823); also: nearly all actives have a fitted effect of over 40% in size
How it was run: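 CellTiter-Glo luminescence, 10 min room-temperature incubation, gave viability. Cells: naive MV4-11 (500/well), treated 72 hr at 37 C, 5% CO2.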

[3] = Viability qHTS for spleen associated tyrosine kinase inhibitor (SYKi) drug resistant MV4-11 cells (AID 1963824); also: nearly all actives have a fitted effect of over 35% in size
How it was run: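 CellTiter-Glo luminescence, read 10 min after reagent addition, reports viability after a 72 hr compound exposure. Cells are an MV4-11 line made resistant to SYK inhibition, seeded at 500 per well onto compound-containing plates.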
Potency is read from the fitted curve at half-maximal effect.

Row | Structure (SMILES) | Potency [1] | Potency [2] | Potency [3]
1 | c1ccc(-c2csc(N3CCOCC3)n2)cc1 | inactive | inactive | 
2 | Cc1cc(NS(=O)(=O)c2ccc(N)cc2)no1 | inactive | inactive | 
3 | O=C1OC2(c3ccccc31)c1cc(Br)c(O)c(Br)c1Oc1c2cc(Br)c(O)c1Br | 19.5 µM (active) | inactive | 
4 | C[C@@H]([C@@H](O)c1ccc(O)cc1)N1CCC(O)(c2ccccc2)CC1 | inactive | inactive | 
5 | CN1CCN(c2cc3c(nn2)Oc2ccccc2N3C)CC1 | inactive | inactive | 
6 | N#Cc1cccc(-c2nc(-c3cccnc3)no2)c1 | inactive | inactive | 
7 | CC(C)[C@@H]1C(=O)N(S(C)(=O)=O)[C@@H]2CCN(C(=O)/C=C/CN3CCCCC3)[C@H]21 | inactive | inactive | 
8 | COc1cccc(OC)c1-c1nc(C(=O)N[C@@H](CC(C)C)C(=O)O)cn1-c1ccnc2cc(Cl)ccc12 | inactive | inactive | 
9 | O=C(O)CN(CCN(CC(=O)O)CC(=O)O)CCN(CC(=O)O)CC(=O)O | inactive | inactive | 
10 | C=C(C)Cn1c(SCC(=O)c2cccs2)nc2sc3c(c2c1=O)CCCC3 | inactive |  | 
11 | COc1ccc(-n2c(SCC#N)nc3sc4c(c3c2=O)CCCC4)cc1 | inactive | inactive | 
12 | COC(=O)C(CC1CCCC1)c1ccc(S(C)(=O)=O)cc1 (stereo not given) | inactive | inactive | 
13 | COc1ccc(-c2ccc(-c3cn(C(=O)N4CCCCC4c4ccccc4)nn3)cc2)cc1 (stereo not given) | inactive | inactive | 
14 | O=C(O)C[C@@H](NC(=O)c1cc(-c2ccc(-c3ccncc3)cc2)cs1)c1ccccc1 | inactive | inactive | 
15 | CCCCS(=O)(=O)NC(Cc1ccc(OCCCCC2CCNCC2)cc1)C(=O)O (stereo not given) | inactive | inactive | 
16 | O=C(Nc1cccc(C(F)(F)F)c1)Nc1ccc(Br)cc1-c1nn[nH]n1 | inactive | inactive | 
17 | CN(C)c1ccc(C(=C2C=CC(=[N+](C)C)C=C2)c2c(O)c(S(=O)(=O)[O-])cc3cc(S(=O)(=O)O)ccc23)cc1 | inactive |  | 
18 | Cc1cc(CC(=O)O)n(C)c1C(=O)c1ccc(Cl)cc1 | inactive | inactive | 
19 | CN(CCCOc1ccc(Cc2ccccc2)cc1)CCC(=O)O | inactive | inactive | 
20 | O=C(NCc1ccccn1)Nc1nnc(-c2ccco2)o1 | inactive | inactive | 
21 | CC1(C)CC(NC(=O)C(=O)Nc2ccc(Cl)cc2)CC(C)(C)N1 | inactive | inactive | 
22 | CCc1ccc(CNC(=O)C2CCCN(c3nnc(C)c4c(C)n(-c5ccccc5)nc34)C2)cc1 (stereo not given) | 2.82 µM (active) |  | 
23 | CC(C)(C(=O)c1cccnc1)c1cccnc1 | inactive | inactive | 
24 | Cc1c[nH]c2ccccc12 | inactive | inactive | 
25 | COc1cc(NC(=O)c2ccccn2)ccc1Cl | inactive |  | 
26 | CCN(CC)C(=O)c1cccnc1 | inactive |  | 

Row | Structure (SMILES) | Potency [1] | Potency [2] | Potency [3]
27 | Cc1ccc(C(=O)c2cn(CC(=O)Nc3ccc4c(c3)OCCO4)c3nc(C)ccc3c2=O)cc1 | inactive |  | 
28 | CC1(C)CCC(C)(C)c2cc(C#Cc3ccc(C(=O)O)cc3)ccc21 | inactive | inactive | 
29 | c1ccc2ccccc2c1 | inactive |  | 
30 | Cc1cccc(C#Cc2cc(F)cc(C#N)c2)n1 | inactive | inactive | 
31 | C[C@@H]1C[C@H](C)CN(CCC(=O)Nc2ccc(Br)cc2)C1 | inactive | inactive | 
32 | O=C(O)Cc1ccc2oc(-c3ccc(NC(=O)/C=C/c4ccc(Br)cc4)c(F)c3)nc2c1 | inactive | inactive | 
33 | CCOC(=O)c1csc(-n2nc(-c3ccc(F)c(F)c3)c(Cc3ccc(S(N)(=O)=O)cc3)c2N)n1 | inactive |  | 
34 | O=c1c(-c2ccccc2)c1-c1ccccc1 | inactive | 23.7 µM (active) | 
35 | Cc1nnc(-c2ccc(-c3ccc(C(=O)Nc4ccc(O)c(N5CCN(C)CC5)c4)cc3)c(C)c2)o1 | inactive | inactive | 
36 | O=C(O)[C@@H]1C[C@H]2C[C@@H](CCc3nn[nH]n3)CC[C@H]2CN1 | inactive | inactive | inactive
37 | Cc1nc(C#Cc2ccnc(Cl)c2)c(C)n1-c1ccc(F)cc1 | inactive | 8.2 µM (active) | 8.2 µM (active)
38 | O=C(O)CC1CCC(c2ccc(NC(=O)c3nnc(Nc4ccc(F)c(F)c4)o3)cc2)CC1 (stereo not given) | inactive | inactive | inactive
39 | O=C1N=C(N2CCOCC2)CN1c1ccc(Cl)cc1 | inactive | inactive | inactive
40 | O=C(O)c1n[nH]c2c1C[C@H]1C[C@@H]21 | inactive | inactive | inactive
41 | O=C(NCC1CCN(Cc2cccc(Cl)c2)CC1)[C@@H]1CCCN(c2ncnc3c2nc2n3CCCC2)C1 | inactive | 2.31 µM (active) | 10.3 µM (active)
42 | CC(C)(C)OC(=O)N1CCC(OCc2nc(-c3ccncc3)no2)CC1 | inactive | inactive | inactive
43 | COc1ccc(C(=O)Nc2ncc(-c3ccc(C(=O)O)cc3)s2)cc1 | inactive | 0.461 µM (active) | 0.461 µM (active)
44 | CNC(=O)Nc1ccc(OC)c(NC(=O)NC(=O)c2cc(F)c(F)cc2Cl)c1 | inactive | inactive | inactive
45 | C=CC(=O)Nc1cc(Nc2nccc(-c3c[nH]c4ccccc34)n2)c(OC)cc1N(C)CCN(C)C | inactive | 0.411 µM (active) | 0.58 µM (active)
46 | Cc1onc(-c2ccccc2)c1C(=O)N[C@@H]1C(=O)N2[C@@H]1SC(C)(C)[C@@H]2C(=O)O | inactive | inactive | inactive
47 | N#Cc1ccc(C(=O)N2CCC3(CC2)N=C(N)c2c(F)ccc(F)c2N3)cn1 | inactive | inactive | inactive
48 | COc1ccc(C2=N[C@@H](c3ccc(Cl)cc3)[C@@H](c3ccc(Cl)cc3)N2C(=O)N2CCNC(=O)C2)c(OC(C)C)c1 | inactive | 20.6 µM (active) | 10.3 µM (active)
49 | CN1CCN(C(=O)CN[C@@H]2C[C@H]2c2ccc(OCc3ccccc3)cc2)CC1 | inactive | 25.9 µM (active) | 25.9 µM (active)
50 | COc1ccc(C(=O)NCc2cc(C(C)C)no2)cc1OC1CCN(C)CC1 | inactive | inactive | inactive
51 | CCC1(O)CC2c3cc(OC)c(OC)cc3CCN2CC1CC(C)C (stereo not given) | inactive | inactive | inactive
52 | Cc1cnn(-c2ccccc2)c1NC(=O)COCc1ccccc1 | inactive | inactive | inactive

Row | Structure (SMILES) | Potency [1] | Potency [2] | Potency [3]
53 | CCCc1cc2c(N3CCN(C4=NCC(C)(C)S4)CC3)ncnc2s1 | inactive | 8.2 µM (active) | 5.8 µM (active)
54 | O=S(=O)(Cc1ccccc1)Nc1ccc(-c2ccc3c(cnn3-c3ccc(F)cc3)c2)c(C(F)(F)F)c1 | 12 µM (active) | 16.4 µM (active) | 20.6 µM (active)
55 | Cn1cc(-c2cnc3ccc4ccc(CS(=O)(=O)NCc5ccccn5)cc4c(=O)c3c2)cn1 | inactive | 14.6 µM (active) | 11.6 µM (active)
56 | Cc1cn(C[C@H](N)C(=O)O)c(=O)n(Cc2ccsc2C(=O)O)c1=O | inactive | inactive | inactive
57 | COc1cc(C(=O)NC2CCN(C)CC2)ccc1Nc1ncc2c(n1)N(C1CCCC1)CC(F)(F)C(=O)N2C | inactive | 0.0231 µM (active) | 0.0103 µM (active)
58 | O=C(c1ccc(Cl)c([N+](=O)[O-])c1)N1CCN(c2ccccc2F)CC1 | inactive | 23.1 µM (active) | 18.4 µM (active)
59 | NC(=O)c1ccc([N+](=O)[O-])cc1Cl | inactive | inactive | inactive
60 | C[C@@H](O)[C@H](NC(=O)c1ccc(C#Cc2ccc(CN3CCOCC3)cc2)cc1)C(=O)NO | inactive | 23.1 µM (active) | 23.1 µM (active)
61 | CN(C)CCCNc1nc(CN2CCN(C(c3ccc(Cl)cc3)c3ccc(Cl)cc3)CC2)nc2ccccc12 | inactive | 2.06 µM (active) | 3.26 µM (active)
62 | c1cc(OCCCN2CCCCC2)ccc1CN1CCCCC1 | inactive | inactive | inactive
63 | COC(=O)[C@H](CC1C=NC=N1)NCC12CC3CC(CC(C3)C1)C2 (stereo not given in full) | inactive | inactive | inactive
64 | O=C(O)c1cccc(S(=O)(=O)N2CCc3ccccc3C2)c1 | inactive | inactive | inactive
65 | Cn1nc(-c2ccc(C(F)(F)F)cc2)nc2c(=O)n(C)c(=O)nc1-2 | inactive | 3.66 µM (active) | 4.11 µM (active)
66 | CC(=O)N1CCN(NC(=O)c2ccc(F)cc2)CC1 | inactive | inactive | inactive
67 | N[C@@H](CCNCc1ccc(Cl)cc1)C(=O)N1CCCCC1 | inactive | inactive | inactive
68 | CCn1c2ccccc2c2cc(Nc3ccnc(NCCCN4CCOCC4)n3)ccc21 | inactive | 2.31 µM (active) | 2.59 µM (active)
69 | COc1cncc(C#Cc2ccccn2)c1 | inactive | inactive | inactive
70 | CCCCNC(=O)[C@@H]1Cc2ccccc2N1C(=O)[C@@H](N)CC | inactive | inactive | inactive
71 | CCNC(=O)C1CC(F)(c2ccc(CN3CCCC3)c(F)c2)C1 (stereo not given) | inactive | inactive | inactive
72 | COc1ccc(NC(=O)N2CCc3c2ccc2ccccc32)cc1N1CCN(C)CC1 | inactive | 9.2 µM (active) | 8.2 µM (active)
73 | FC(F)(F)c1cc(C(F)(F)F)c2ccc3nc(-c4nnco4)cn3c2n1 | inactive | inactive | inactive
74 | CC(C)C[C@@H](C(=O)N[C@@H](Cc1ccc(OCc2ccccc2)cc1)C(=O)NC(C)(C)C)N(C)Cc1ccc(C(C)(C)C)cc1 | inactive | inactive | 3.66 µM (active)
75 | O=S(=O)(c1ccc(Cl)cc1)N1CCN(c2ccnc3cc(Cl)ccc23)CC1 | inactive | 16.4 µM (active) | 16.4 µM (active)
76 | Nc1nc(O)c(C2=C3C(=Nc4ccccc43)C(=O)NCC2)[nH]1 | inactive | 0.461 µM (active) | 1.16 µM (active)
